An excerpt weighted towards active compounds, which were near 2.9% of everything screened.
EPAC2 ant val: validation of human EPAC2 antagonists | Q8WZA2 | EPAC2 Rap1B BODIPY-GDP exchange, fluorescence | Potency, µM (series often up to 112 µM), for inactives: at the highest dose activity, negative = inhibition, actives largely listed as inhibitors | actives 1.7% (n = 16,000) | AID 1645886;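 further: 100% = activation by cAMP agonist control; nearly all actives have a fitted effect of over 40% in size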
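Fluorescent exchange read-out: 100 nM EPAC2 with 250 nM RAP1B–BODIPY-GDP and 50 uM GDP; BODIPY-GDP release lowers fluorescence. Read at 480/540 nm every 5 min for 30 min at room temperature; normalized to 6.5 mM cAMP.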
EPAC1 ag val: validation of human EPAC1 agonists. O95398. EPAC1 Rap1b BODIPY-GDP exchange, fluorescence. Potency, µM, inactives show max response, positive = active, usual class: activators. actives 1% (n = 16,000). AID 1645883; further: nearly all actives have a fitted effect of over 70% in size
Target sequence (O95398 whole entry, looked up): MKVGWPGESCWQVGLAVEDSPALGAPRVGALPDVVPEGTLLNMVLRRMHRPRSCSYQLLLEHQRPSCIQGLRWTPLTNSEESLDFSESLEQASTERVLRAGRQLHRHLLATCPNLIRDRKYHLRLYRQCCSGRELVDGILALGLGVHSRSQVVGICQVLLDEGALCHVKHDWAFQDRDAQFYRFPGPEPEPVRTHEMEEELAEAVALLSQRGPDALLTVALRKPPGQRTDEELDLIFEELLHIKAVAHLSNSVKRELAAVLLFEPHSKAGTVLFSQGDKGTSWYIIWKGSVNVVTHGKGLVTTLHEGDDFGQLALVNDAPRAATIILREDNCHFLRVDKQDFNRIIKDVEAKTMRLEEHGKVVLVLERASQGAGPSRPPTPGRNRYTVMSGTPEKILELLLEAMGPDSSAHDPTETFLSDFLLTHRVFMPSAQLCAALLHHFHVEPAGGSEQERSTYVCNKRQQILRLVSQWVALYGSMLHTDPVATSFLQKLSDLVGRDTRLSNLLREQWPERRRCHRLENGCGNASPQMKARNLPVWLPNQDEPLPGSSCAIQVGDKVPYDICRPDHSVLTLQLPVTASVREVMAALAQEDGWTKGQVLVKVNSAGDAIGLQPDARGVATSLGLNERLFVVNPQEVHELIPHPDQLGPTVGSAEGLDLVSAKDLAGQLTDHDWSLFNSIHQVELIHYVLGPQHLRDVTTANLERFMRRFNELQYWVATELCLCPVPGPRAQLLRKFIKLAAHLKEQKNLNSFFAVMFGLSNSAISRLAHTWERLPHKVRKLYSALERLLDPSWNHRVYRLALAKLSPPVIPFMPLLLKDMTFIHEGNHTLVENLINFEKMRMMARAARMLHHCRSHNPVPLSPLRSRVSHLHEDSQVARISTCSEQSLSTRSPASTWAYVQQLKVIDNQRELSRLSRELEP
An asterisk follows results filed as active; ! = not active in a repeat; [ ] = dose if it differs, or a comment. The call rests on the fitted dose curve; in most records, active means well fitted curve in the direction sought with a large enough effect; inconclusive means small, poorly fitted or top-dose-only effect, or another doubt; inactive means no such curve, though single readings can be large; an effect the other way counts as inactive or inconclusive. Unless noted, on the % scale 0 is the no-effect control and ±100 the full control effect; potency means the concentration at half of the fitted maximal effect.

Screening Cc1[nH]cnc1C[C@H]1CCc2c(C)c3ccccc3n2C1=O returned EPAC2 ant val 0% and EPAC1 ag val -108%.
For COc1cc(-c2noc(C)c2-c2ccc3[nH]ccc3c2)cc(OC)c1OC the results were EPAC2 ant val 79µM* and EPAC1 ag val -73%.
COCCn1c(=O)c(-c2ccccc2)nc2cnc(Nc3ccccc3)nc21 was read as EPAC2 ant val -15% and EPAC1 ag val -14%.
Screening Cc1cc(C)c(S(=O)(=O)Nc2ccccc2C(F)(F)F)c(C)c1 returned EPAC2 ant val 45µM* and EPAC1 ag val 6%.
`CCOC(=O)[C@H](CCc1ccccc1)N[C@@H](C)C(=O)N1[C@@H](C(=O)O)C[C@@H]2CCC[C@@H]21` gave EPAC2 ant val inactive and EPAC1 ag val 45µM*.
Screening Cc1cnc(-n2ncc(C(=O)NCCc3cccnc3)c2C)nc1-c1cccs1 returned EPAC2 ant val inconclusive and EPAC1 ag val -8%.
CCCCC[C@H](O)C=C[C@H]1[C@H](O)CC(=O)[C@H]1CCCCCCC(=O)O was read as EPAC2 ant val 56µM* and EPAC1 ag val -19%.
`COc1ccc(-n2c(=O)c(-c3cccs3)nc3cnc(Nc4ccccc4)nc32)cc1` gave EPAC2 ant val 12% and EPAC1 ag val inconclusive.
`CO/N=C(\C(=O)N[C@@H]1C(=O)N2C(C(=O)O)=C(CSc3nnnn3C)CS[C@H]12)c1csc(N)n1` gave EPAC2 ant val 25% and EPAC1 ag val -17%.
Screening CCOC(=O)C[C@H]1c2ccccc2S(=O)(=O)N1Cc1cccc(C(F)(F)F)c1 returned EPAC2 ant val 56µM* and EPAC1 ag val -8%.
`CC1(C)[C@@H](O)CC[C@]2(C)C3C(=O)C=C4C5C[C@@](C)(C(=O)O)CC[C@]5(C)CC[C@@]4(C)[C@]3(C)CC[C@@H]12` (stereo partly drawn) gave EPAC2 ant val 4µM* and EPAC1 ag val -15%.
For COc1cc2ccc(=O)oc2cc1O the results were EPAC2 ant val -16% and EPAC1 ag val 100µM*!.
CN(C)c1ncc2nc(-c3cccs3)c(=O)n(C[C@H]3CCCO3)c2n1 was read as EPAC2 ant val 36% and EPAC1 ag val 112µM*.
For COc1ncc2nc(CCc3ccccc3)c(=O)n(-c3ccccc3)c2n1 the results were EPAC2 ant val -44% and EPAC1 ag val inconclusive.
CCc1ccc(S(=O)(=O)NCc2nc(N3CCCC3)c3cccc(C)c3n2)cc1 was read as EPAC2 ant val inconclusive and EPAC1 ag val 15%.
For CCCCN(CCCC)c1ccc(/C=C/c2ccnc3ccccc23)cc1 the results were EPAC2 ant val 130% and EPAC1 ag val 112µM*.
For CCOC(=O)C1=C(C)NC(C)=C(C(=O)OCC)C1c1c(F)c(F)c(F)c(F)c1F the results were EPAC2 ant val 35µM* and EPAC1 ag val -23%.
For CCCCC/C=C\C/C=C\C/C=C\C/C=C\CCCCCC(=O)O the results were EPAC2 ant val -28%[11.4 µM] and EPAC1 ag val -14%.
For CN(C)c1ccc(C(=C2C=CC(=[N+](C)C)C=C2)c2ccccc2)cc1 the results were EPAC2 ant val -1% and EPAC1 ag val -10%.
OCCN1CCN(CCCN2c3ccccc3Sc3ccc(Cl)cc32)CC1 was read as EPAC2 ant val 35µM*! and EPAC1 ag val 2%.
Screening O=C(c1cnccn1)N1CCC2(CCCN(C(c3ccccc3)c3ccccc3)C2)CC1 returned EPAC2 ant val inconclusive and EPAC1 ag val -34%.
For C=C1[C@@H]2CC[C@@H](C2)C1(C)C the results were EPAC2 ant val 1% and EPAC1 ag val -42%.
For Nc1cccc2c(N)cccc12 the results were EPAC2 ant val inconclusive and EPAC1 ag val 29%.
Screening COC(=O)C1=C(C)NC(C)=C(C(=O)OC)C1c1ccccc1[N+](=O)[O-] returned EPAC2 ant val inconclusive and EPAC1 ag val -10%.
Screening O=C(O)[C@@H]1C[C@H](CP(=O)(O)O)CCN1 returned EPAC2 ant val -24% and EPAC1 ag val -34%.
`C[N+]1(C)[C@@H]2CC(OC(=O)[C@H](CO)c3ccccc3)C[C@H]1[C@H]1O[C@@H]12` (stereo partly drawn) gave EPAC2 ant val -40% and EPAC1 ag val 1%.
C[C@@]12CCC3c4ccc(O)cc4CCC3C1CCC2O (stereo partly drawn) was read as EPAC2 ant val -20% and EPAC1 ag val 10%.
For OCCN(CCO)c1ccc(/C=C/c2ccnc3ccccc23)cc1 the results were EPAC2 ant val -22% and EPAC1 ag val 27%.
Screening COc1cc(CNC(=O)CCCC/C=C/C(C)C)ccc1O returned EPAC2 ant val 40µM*! and EPAC1 ag val -36%.
For COC(=O)C[C@H]1c2ccc(C(F)(F)F)cc2S(=O)(=O)N1Cc1ccccc1 the results were EPAC2 ant val 25µM* and EPAC1 ag val -5%.
CCC(C)(C)C(=O)OC1CC(C)C=C2C=CC(C)C(CCC3CC(O)CC(=O)O3)C21 (stereo not drawn) was read as EPAC2 ant val inactive and EPAC1 ag val 6%.
Screening CO[C@@H]1[C@@H](OC)[C@H](C)[C@@](O)(CC(=O)O)O[C@H]1[C@H](C)[C@H]1O[C@@]2(CC[C@@](C)([C@H]3CC[C@@](C)([C@@H]4O[C@@H]([C@H]5O[C@](C)(O)[C@H](C)C[C@@H]5C)C[C@@H]4OC4C[C@H](OC)[C@@H](OC)[C@H](C)O4)O3)O2)C[C@H](O)[C@H]1C (stereo partly drawn) returned EPAC2 ant val 5% and EPAC1 ag val -53%.
COc1ccc(C(=O)N2CCC[C@@]3(CCN(Cc4cc(C(F)(F)F)cc(C(F)(F)F)c4)C3)C2)cc1 was read as EPAC2 ant val 14µM* and EPAC1 ag val -109%.
CC(C)c1ccc(CN2CCC3(CCC(CNC(=O)c4ccn(C)n4)O3)CC2)cc1 (stereo not drawn) was read as EPAC2 ant val -22% and EPAC1 ag val -13%.
Screening CCCCCCCCCCCCCCCCCCN(CCCCCCCCCCCCCCCCCC)c1ccc(/C=C/c2ccnc3ccccc23)cc1 returned EPAC2 ant val -27% and EPAC1 ag val -17%.
Screening CO[C@@H]1[C@@H](O[C@@H]2O[C@H](C)[C@@H](O[C@H]3C[C@@](C)(O)[C@@H](OC(=O)CC(C)C)[C@H](C)O3)[C@H](N(C)C)[C@H]2O)[C@@H](CC=O)C[C@@H](C)[C@@H](O)/C=C/C=C/C[C@@H](C)OC(=O)C[C@H]1O returned EPAC2 ant val -4% and EPAC1 ag val 0%.
Screening COC(=O)C1=C(C)NC(C)=C(C(=O)O[C@@H]2CCCN(Cc3ccccc3)C2)[C@@H]1c1cccc([N+](=O)[O-])c1 returned EPAC2 ant val -25% and EPAC1 ag val inconclusive.
Screening CCOC(=O)N1CCN(Cc2ccc3c(c2)CN(C(=O)c2cc(-c4ccccc4)no2)CCO3)CC1 returned EPAC2 ant val -18% and EPAC1 ag val 6%.

Assay outcomes as filed in PubChem BioAssay.
